D1 ag – Allosteric Agonists of the Human D1 Dopamine Receptor: qHTS. HEK293 T-REx D1 cells, calcium flux, agonist mode. activation, % at 2 µM. 360,000 compounds, 1% hits. AID 504660, 2011; in the data active means activation above about 30%; further: 0% is about no effect
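Inducible HEK293 T-REx D1 cells, force-coupled to calcium signalling, were plated at 4000 cells/well with tetracycline and held overnight at 30 C. After no-wash calcium dye loading, compound-evoked calcium rise over 180 s flagged agonists.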
DRD3 agonist – qHTS of D3 Dopamine Receptor Agonist: qHTS | D(3) dopamine receptor (Homo sapiens), P35462 | D3R DiscoveRx beta-arrestin cells, luminescence, 90 min | max activation, % | 410,000 compounds, 0.58% hits | AID 652048, 2013; in the data active means max activation above about 30%; further: 0% is about no effect
Target sequence (P35462 whole entry, looked up): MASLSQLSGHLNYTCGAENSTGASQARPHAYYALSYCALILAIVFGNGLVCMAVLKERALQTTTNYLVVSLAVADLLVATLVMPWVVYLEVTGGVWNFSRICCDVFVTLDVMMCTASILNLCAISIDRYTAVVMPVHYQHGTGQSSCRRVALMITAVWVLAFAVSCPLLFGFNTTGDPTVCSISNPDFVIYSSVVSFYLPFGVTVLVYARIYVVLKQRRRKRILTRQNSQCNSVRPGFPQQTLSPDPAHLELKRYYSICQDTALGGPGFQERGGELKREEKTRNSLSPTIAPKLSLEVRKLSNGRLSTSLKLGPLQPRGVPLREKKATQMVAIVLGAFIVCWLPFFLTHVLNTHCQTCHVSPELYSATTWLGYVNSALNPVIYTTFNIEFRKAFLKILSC
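Cells at 1500/well, incubated overnight, then treated with pinned compounds (dopamine as control) for 90 min at 37 degrees C. DiscoveRx reagent added for 30 - 60 minutes at room temperature; luminescence read.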
D3 antag – qHTS of D3 Dopamine Receptor Antagonist: qHTS; D(3) dopamine receptor (Homo sapiens), P35462; D3R cells, DiscoveRx beta-arrestin luminescence, antagonist mode; stronger effect = lower value; max response, negative = inhibition, %; 360,000 compounds, 2.5% hits; in the data active means max response below about -50%; inconclusive means no clear call, values can overlap the other calls; further: on the % scale 0 is the no-effect control and ±100 the full control effect
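Cells plated overnight at 1500 cells/well, then exposed to library compounds with dopamine controls for 90 minutes at 37 degrees C. DiscoveRx reagent added for 30–60 minutes at room temperature; luminescence read, quantitative HTS format.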
D1 antagonist – Antagonist of Human D 1 Dopamine Receptor: qHTS; HEK293 TREx D1 cells, calcium flux, dopamine EC80; stronger effect = lower value; 360,000 compounds, 3.2% hits; AID 504652, 2011; D(1A) dopamine receptor (Homo sapiens), P21728; activity change, negative = inhibition, % at 10 µM; in the data active means activity change below about -30%; further: on the % scale 0 is the no-effect control and ±100 the full control effect
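Tetracycline-induced HEK293 T-REx cells with force-coupled D1 receptor were loaded with a no-wash calcium dye. Compound was added after a 10 s baseline and read kinetically for 180 s; EC80 dopamine was then added and calcium flux followed another 180 s.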
ERG Ets-DNA blk – qHTS for Small Molecule Inhibitors of the ERG Ets/DNA interaction; Transcriptional regulator ERG (Homo sapiens), P11308; fluorescence polarization, His-ERG Ets domain / labelled DNA; Potency, µM (titrated, usually from 76.9 µM), without a hit: at the top dose FP activity, negative = inhibition, actives largely listed as inhibitors; 370,000 compounds, 0.028% hits; AID 624246, 2012; active means well fitted inhibition curve with a large enough effect in the polarisation, with a control signal flat; inconclusive means small, poorly fitted or top-dose-only effect, or effect the other way, or a change in a side signal; inactive means no such curve, though single readings can be large or run the other way; the % refers to the polarisation;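 further: polarization taken with two DNA probes labelled with fluorescein and Texas red; potency means the concentration at half of the fitted maximal effect; % of control where 0% means no effect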
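His-tagged ERG Ets domain (1 uM in the protein solution; 300mM KCl, 50mM Tris-HCl, 1mM EDTA, 1mM DTT, pH 7.5) received compound, then a probe mix of 5 nM fluorescein-DNA and 100nM Texas-615-DNA. Fluorescence polarization was read for both dyes.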
D1 potentiator – Potentiators of Human D1 Dopamine Receptor: qHTS; potentiation, % at 10 µM; 360,000 compounds, 0.036% hits; HEK293 TREx D1 cells, calcium flux, dopamine EC20 potentiation; AID 504651, 2011; in the data active means potentiation above about 30%; further: 0% is about no effect
Starred values were filed as active, the others as inactive; ? = inconclusive; / = no result given. A selection: hits, their analogues and other compounds. The true share with any hit is near 6.1%.

SMILES | D1 ag | DRD3 agonist | D3 antag | D1 antagonist | ERG Ets-DNA blk | D1 potentiator
COc1ccc(N2CCN(C(=O)c3cc4c(s3)CCCCC4)CC2)cc1 | 1 | -11 | -2 | -57* | 2% | -11
Cc1ncc(CN2CCCC(C(=O)Nc3ccc(-c4cccc(F)c4)cc3)C2)s1 (stereo not drawn) | 16 | -5 | -3 | -19 | -1% | -6
O=C(/C=C/c1ccc2c(c1)OCO2)c1ccc(O)cc1O | / | -20 | ? | / | 14% | /
COc1cc(-c2cc(C(=O)NCc3ccc(S(N)(=O)=O)cc3)c3ccccc3n2)cc(OC)c1OC | 2 | 2 | 12 | 10 | 4% | 13
CCc1noc(N)c1C(=O)Nc1ccc(F)c(Cl)c1 | 1 | -5 | 19 | -36* | 6% | -3
O=c1c2cc(N3CCOCC3)ccc2[nH]c(=S)n1CCCN1CCN(c2ccccc2F)CC1 | 3 | / | / | -71* | / | -7
NC(=O)CN1CCN(C2CC(=O)N(CCc3ccccc3)C2=O)CC1 (stereo not drawn) | 6 | 2 | -16 | -12 | 1% | -3
CC(=O)Oc1c(Cl)cc(Cl)cc1/C=C/c1ccc2ccccc2n1 | 6 | 39* | 39 | 12 | -3% | 1
CC1CCN(CCc2nc3cc(NC(=O)COc4ccccc4)ccc3n2C)CC1 | 2 | -15 | -71* | 7 | 8% | 1
COc1ccc(/C=N/OCC(=O)Nc2nc3ccccc3s2)cc1OC | 11 | 8 | 12 | -12 | -2% | -5
COc1ccc(NC(=O)CN(C)C(=O)/C=C/c2cn(-c3ccccc3)nc2-c2ccc(F)cc2)cc1 | 9 | -23 | -4 | 6 | -13% | 2
CC1CCN(CCCCOc2ccc([N+](=O)[O-])cc2)CC1 | 2 | -36 | -29 | -44* | -14% | -2
O=C(COC(=O)c1ccccc1O)Nc1ncc(Cl)cc1Cl | 9 | -8 | -2 | -21 | 26% | -2
COCCNc1nc2cc(-c3cccc(Cl)c3)sc2c(=O)n1C | / | 2 | 15 | / | / | /
CCOc1cccc(CN2CCCC(C(=O)c3cc(Cl)ccc3OC)C2)c1O (stereo not drawn) | 2 | -20 | -106* | -2 | -13% | 3
C#CCOCCOCCOCCNc1nc(N2CCN(C(=O)CCCCCCCCCCNC(=O)[C@H](CCCN=C(N)N)n3cc(C[C@@H](C)CC)nn3)CC2)nc(N2CCN(C(=O)CCCCCCCCCCNC(=O)[C@@H]([C@H](C)CC)n3cc(CCCCCN)nn3)CC2)n1 | 6 | / | / | 15 | / | 35*
CCC(C)c1ccc(C(C)NC(=S)NCc2ccc(F)cc2)cc1 (stereo not drawn) | 21 | -2 | -13 | -14 | 4% | -4
C=CCOc1cccc(CNCc2ccncc2)c1 | 12 | -5 | 3 | -35* | 1% | -7
CCCn1c(/C=C/c2ccco2)nc2ccccc21 | 9 | 3 | 8 | 1 | 13% | -2
O=C(Nc1ccncc1)Nc1ccc(Br)cc1Cl | 4 | 4 | 12 | -34* | 3% | -7
COc1ccc(NC(=O)C2CCCN(S(=O)(=O)c3cccs3)C2)cc1 (stereo not drawn) | 5 | -10 | / | -4 | 5% | 0
Nc1ncnc2c1ncn2[C@@H]1O[C@H](CNCc2cn(CC(=O)NC3CC3)c3ccccc23)[C@@H](O)[C@H]1O | / | -5 | ? | / | 0% | /
CCC(COC(=O)Nc1ccccc1)NC(=O)OC(C)C (stereo not drawn) | 3 | 9 | -2 | -7 | -10% | -3
Cc1c(N=C2Nc3cccc4cccc2c34)c(=O)n(-c2ccccc2)n1C | 36* | -24 | 1 | -8 | 28% | -6
Cc1cc2ncn(S(=O)(=O)N3CCCCC3)c2cc1C | -1 | -8 | -8 | -33* | / | -3
SMILES | D1 ag | DRD3 agonist | D3 antag | D1 antagonist | ERG Ets-DNA blk | D1 potentiator
O=C(CCN1CCCCO1)N1CCCC(Nc2ccc(F)c(F)c2)C1 (stereo not drawn) | 2 | 0 | -8 | -12 | -5% | 4
Clc1ccccc1CNCC1CCCO1 (stereo not drawn) | 9 | -3 | -17 | -26 | 6% | -3
CN1CCn2cnc(C(=O)NCc3ccccc3)c2C1=O | / | -9 | 0 | / | / | /
CCOC(=O)C1=C(O)/C(=C/c2ccc(OCC(=O)O)c(OC)c2)SC1=Nc1ccc(OCC)cc1 | 3 | 2 | 16 | 4 | -4% | -1
Cc1cccc(NC(=O)Nc2ccc3c(c2)CCC3)c1 | 12 | 4 | 17 | -30* | -3% | -5
COCc1cc(C)nc(SCC[N+](C)(C)CC(=O)c2ccc(Br)cc2)c1C#N | 0 | -5 | -3 | -23 | 0% | -7
Cc1cccc(C)c1OCc1cn(CC(=O)c2ccc(O)cc2)nn1 | / | -13 | -61* | / | 3% | /
CCN(CC)C(=O)C1=C(C)N(CCCOC)C(=O)C(CC(=O)NC2CC2)C1 (stereo not drawn) | / | -17 | -116* | / | / | /
O=C(O)CCNC(=O)/C(=C/c1ccco1)NC(=O)c1ccco1 | 2 | -1 | -9 | 8 | -12% | 5
O=C(O)C1CCCCC1C(=O)Nc1ccccc1Nc1ccccc1 (stereo not drawn) | 3 | -3 | -15 | -41* | -3% | -8
COc1ccc(Oc2ccc(N/C=C3/CCCC3=O)cc2)cc1 | 2 | 11 | 20 | -31* | -2% | -10
Cc1ccc(C(C)C)c(OC/C(O)=C(\C#N)c2nc3ccccc3[nH]2)c1 | 2 | 7 | 8 | -32* | -2% | -4
OC(COCc1ccccc1)CN1CCN(c2ccccc2F)CC1 (stereo not drawn) | 2 | 51* | 15 | 13 | -3% | -4
O=C(NCCN1CCC(n2c(=O)[nH]c3ccccc32)CC1)c1ccc(Cl)cc1 | / | -15 | -51* | / | / | /
CN(C)C(=N)c1n[nH]nc1SCc1ccc(Cl)c(Cl)c1 | 0 | -5 | -10 | -36* | 11% | -3
Cc1nn(-c2cc(N3CCOCC3)ccc2[N+](=O)[O-])c(=O)c2ccccc12 | 1 | 2 | -28 | -9 | / | -1
CCc1ccccc1N(CC(=O)OC)S(C)(=O)=O | 3 | 0 | -18 | 1 | -10% | -4
COCCNC(=S)NCCc1ccc(Cl)cc1Cl | 2 | -15 | -12 | -16 | 5% | -6
CCN(CC)CCNC(=O)c1ccc2c(=O)n3nc(Nc4cccc(Cl)c4C)sc3nc2c1 | 2 | 2 | / | -56* | 0% | -3
O=C(c1ccccc1)N1CCN(Cc2ccc3c(c2)OCO3)CC1 | 0 | -25 | -78* | -10 | 1% | -3
Oc1ccc(C(=S)N2CCCC2)cc1 | 4 | 2 | 32 | -9 | -2% | 6
